Experimental data from PubChem BioAssay (NCI).
Compounds without any hit were thinned out: in the full panel of roughly 83,000, 20% have a hit.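 96-well plates, one dose, 48 hours. Percent growth reported; active if below 10.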 A number with no mark means an inactive call. The source made the active and inactive calls.

The compounds below were run on K-562 leukemia (assay: NCI-60 one-dose screen, 48 h (100 = growth as untreated, 0 = no growth, -100 = all killed)). Details: 10 µM unless noted.

Compound | growth
CC(C)Cc1nc(Nc2ccccc2)[nH]c(=O)c1C#N | 48.8%
CN(C)/C(N)=N/N=C(\c1ccccc1)c1ccccn1 | 96.7%
CS(=O)(=O)Nc1cc(-c2ccc3ncnc(Nc4ccc5c(cnn5Cc5ccccc5F)c4)c3c2)cnc1Cl | 57.3%
Nc1cc(-c2ccc(Cl)cc2)nn1-c1nnc(/C=C/c2ccco2)c(=O)[nH]1 | 41.7%
CCCN(CCSSCCNc1nc(N(C)O)nc(N(C)O)n1)c1nc(N(C)O)nc(N(C)O)n1 | 157%
Cc1nc([P+](c2ccccc2)(c2ccccc2)c2ccccc2)c(N2CCCCC2)o1 | 15.8%
CCN(CC)CCn1c2ccc(OC)cc2c2sc3cc(O)ccc3c(=O)c21 | 6.38% (active)
O=C(NCCCCCCNC(=O)OCc1ccc2c(Cl)cc(Cl)c(O)c2n1)OCc1ccc2c(Cl)cc(Cl)c(O)c2n1 | 1.59% (active)
O=C(Nc1cccnc1Nc1ccc(Cl)cc1)c1cn(Cc2cccc(Oc3ccccc3)c2)nn1 | 23.1%
Cc1ccc2c(c1)sc1nc(-c3c[nH]c4ccccc34)c(Nc3ccccc3)n12 | 94.4%
CN1c2ccccc2S(=O)(=O)n2c(SCC(=O)Nc3nc4ccc(F)cc4s3)nnc21 | 116%
COC12C=C/C(=C(/C(=O)OCc3csc(SC)n3)C(=O)CCCCCCCCC3(OC)C=C/C(=C(/C(=O)OCc4cnc(SC)s4)C(=O)CCCCCCCC1)O3)O2 (centres undefined) | 25.3%
Nc1[nH]nc2nc(-c3ccccc3)n3c4ccccc4nc3c12 | 106%
CS(=O)/C(C#N)=C\C=C\c1cccc(Cl)c1 (centres undefined) | 10.3%
CN(C)CCCC1(c2ccc(F)cc2)OCc2cc(-c3csc4ccccc34)ccc21 (centres undefined) | -31.8% (active)
COCCn1cc(-c2csc(-c3c[nH]c4ccccc34)n2)c2cccnc21 | 18.1%
O=S(=O)(NCCNc1nccc(-c2c(-c3ccc(F)c(O)c3)nc3sccn23)n1)c1ccc(Cl)cc1 | 15.7%
Cc1cccc(NC(=O)N/C(N)=N/c2nc3ccccc3s2)c1 | 18.1%
N#Cc1c(-c2cccc(Cl)c2)cc(-c2cccnc2)[nH]c1=O | 43.9%
C=CC(CC(c1ccccc1)(c1ccccc1)c1ccccc1)N(CC)CC (centres undefined) | 25.4%
C/C(=C(\c1ccc(OCCN2CCCCCC2)cc1)c1ccc(OC(=O)c2ccccc2)cc1)c1ccc(Cl)cc1 | -4.61% (active)
O=C(/C=C/c1ccccc1)c1ccc(-n2cc(CN3CCN(c4cc5c(cc4F)c(=O)c(C(=O)O)cn5C4CC4)CC3)nn2)cc1 | 56%
CCCCCCCCCCCCCCCCCCOc1ccccc1CC(=O)NCC[N+](C)(C)C | 25.9%
CCN(CC)CCOc1ccc(/C(=C(\C)Cc2ccc(OC)cc2)c2ccc(OC(=O)NCc3ccccc3)cc2)cc1 | -51% (active)
COc1cc([C@@H](CCO)C[C@H](C)c2ccc3ccccc3c2)cc(OC)c1OC | 12.1%
CCOC(=O)/C(=C(/C)NCC(C)C)c1cc(O)c(O)c2c(C)cc(=O)[nH]c12 | 24.5%
COc1ccc(/C=C2\c3cc(OC)c(OC)c(OC)c3CC[C@@H]2O)cc1F | 13.4%
O=c1oc2c(cc1-c1ccccc1)c[n+]([O-])c1ccccc21 | 92.6%
CN1C(=O)/C(=C/c2ccc(C(=O)Nc3ncc(Cc4cccc(C(F)(F)F)c4)s3)cc2)SC1=S | 48.2%

What follows are compounds tested on MALME-3M melanoma in the same assay as above. Details: 10 µM unless noted.

Compound | growth
O=C(Nc1ncc(Cc2ccccc2)s1)c1sc2ccccc2c1Cl | 51%
Cc1ccccc1N1CCN(C(=S)c2ccccc2)CC1 | 103%
CC(C)(C)c1ccc(S(=O)(=O)Oc2ccc(-c3sc4cc(OS(=O)(=O)c5ccc(C(C)(C)C)cc5)ccc4c3C(=O)c3ccc(OCCN4CCCCC4)cc3)cc2)cc1 | 107%
CCn1cc(C(=O)N/N=C/c2ccccc2)c(=O)c2cc(F)c(N3CCNC(C)C3)c(F)c21 (centres undefined) | -78% (active)
COC1/C=C/OC2(C)Oc3c(C)c(O)c4c(O)c(c(/C=N/N(c5ccccc5)c5ccccc5)c(O)c4c3C2=O)NC(=O)C(C)=C/C=C/C(C)C(O)C(C)C(O)C(C)C(OC(C)=O)C1C (centres undefined) | 111%
CS(=O)(=O)c1ccc(-c2nc3ccccc3n2CC(=O)N/N=C/c2ccccc2)cc1 | 82.4%
CC(=O)O[C@H]1CC[C@]2(C)[C@H]3CC=C4[C@@H]5CC(C)(C)CC[C@]5(C(=O)N5CCN(CCC#N)CC5)CC[C@@]4(C)[C@]3(C)CC[C@H]2C1(C)C | 26%
C[N+]1=C(/C=C/c2ccccc2Cl)C(C)(C)c2ccccc21 | 98.4%
COC(=O)/C=C1/SC(=Nc2ccc(F)cc2)N(CCc2c[nH]c3ccc(O)cc23)C1=O | 58.9%
Cc1c2ccccc2nc2cc3c(cc12)[C@H]1CC[C@]2(C)C(=O)CC[C@H]2[C@@H]1CC3 | 108%
O=C(/C=C/C12c3ccccc3C(c3ccccc31)C1C(=O)NC(=O)C12)c1ccco1 (centres undefined) | 49.3%
CC(C)Cc1nc(Nc2ccccc2)[nH]c(=O)c1C#N | 72.6%
CN(C)/C(N)=N/N=C(\c1ccccc1)c1ccccn1 | 93.3%
CS(=O)(=O)Nc1cc(-c2ccc3ncnc(Nc4ccc5c(cnn5Cc5ccccc5F)c4)c3c2)cnc1Cl | -7.51% (active)
Nc1cc(-c2ccc(Cl)cc2)nn1-c1nnc(/C=C/c2ccco2)c(=O)[nH]1 | 72.5%
CCCN(CCSSCCNc1nc(N(C)O)nc(N(C)O)n1)c1nc(N(C)O)nc(N(C)O)n1 | 62.1%
Cc1nc([P+](c2ccccc2)(c2ccccc2)c2ccccc2)c(N2CCCCC2)o1 | 53.7%
CCN(CC)CCn1c2ccc(OC)cc2c2sc3cc(O)ccc3c(=O)c21 | 34.1%
O=C(NCCCCCCNC(=O)OCc1ccc2c(Cl)cc(Cl)c(O)c2n1)OCc1ccc2c(Cl)cc(Cl)c(O)c2n1 | -84.5% (active)
O=C(Nc1cccnc1Nc1ccc(Cl)cc1)c1cn(Cc2cccc(Oc3ccccc3)c2)nn1 | 58%

Compound | growth
Cc1ccc2c(c1)sc1nc(-c3c[nH]c4ccccc34)c(Nc3ccccc3)n12 | 101%
CN1c2ccccc2S(=O)(=O)n2c(SCC(=O)Nc3nc4ccc(F)cc4s3)nnc21 | 98.8%
COC12C=C/C(=C(/C(=O)OCc3csc(SC)n3)C(=O)CCCCCCCCC3(OC)C=C/C(=C(/C(=O)OCc4cnc(SC)s4)C(=O)CCCCCCCC1)O3)O2 (centres undefined) | -1.67% (active)
Nc1[nH]nc2nc(-c3ccccc3)n3c4ccccc4nc3c12 | 108%
CS(=O)/C(C#N)=C\C=C\c1cccc(Cl)c1 (centres undefined) | 34.7%
CN(C)CCCC1(c2ccc(F)cc2)OCc2cc(-c3csc4ccccc34)ccc21 (centres undefined) | -92.1% (active)
COCCn1cc(-c2csc(-c3c[nH]c4ccccc34)n2)c2cccnc21 | 52.3%
O=S(=O)(NCCNc1nccc(-c2c(-c3ccc(F)c(O)c3)nc3sccn23)n1)c1ccc(Cl)cc1 | 20.6%
Cc1cccc(NC(=O)N/C(N)=N/c2nc3ccccc3s2)c1 | 50.7%
N#Cc1c(-c2cccc(Cl)c2)cc(-c2cccnc2)[nH]c1=O | 62.5%
C=CC(CC(c1ccccc1)(c1ccccc1)c1ccccc1)N(CC)CC (centres undefined) | 54%
C/C(=C(\c1ccc(OCCN2CCCCCC2)cc1)c1ccc(OC(=O)c2ccccc2)cc1)c1ccc(Cl)cc1 | 17.3%
O=C(/C=C/c1ccccc1)c1ccc(-n2cc(CN3CCN(c4cc5c(cc4F)c(=O)c(C(=O)O)cn5C4CC4)CC3)nn2)cc1 | 91.2%
CCCCCCCCCCCCCCCCCCOc1ccccc1CC(=O)NCC[N+](C)(C)C | 78.8%
CCN(CC)CCOc1ccc(/C(=C(\C)Cc2ccc(OC)cc2)c2ccc(OC(=O)NCc3ccccc3)cc2)cc1 | 26.1%
COc1cc([C@@H](CCO)C[C@H](C)c2ccc3ccccc3c2)cc(OC)c1OC | 44.5%
CCOC(=O)/C(=C(/C)NCC(C)C)c1cc(O)c(O)c2c(C)cc(=O)[nH]c12 | 53.8%
COc1ccc(/C=C2\c3cc(OC)c(OC)c(OC)c3CC[C@@H]2O)cc1F | 70.2%
O=c1oc2c(cc1-c1ccccc1)c[n+]([O-])c1ccccc21 | 97.7%
CN1C(=O)/C(=C/c2ccc(C(=O)Nc3ncc(Cc4cccc(C(F)(F)F)c4)s3)cc2)SC1=S | 32.2%
